Results: PubChem BioAssay AID602270 (The Scripps Research Institute Molecular Screening Center, 2012)
Some of the results follow. A number with no mark means an inactive call. Activity calls are given as the source filed them. No stated cut-off is given here; in the data, active means activation above about 4%; inactive means the rest.

system: Methionine sulfoxide reductase A (Bos taurus); assay: bovine MsrA activators, retest, confirmation, biochemical, absorbance, HTS (AID 602270); settings: purified bovine MsrA, absorbance read-out; at 10.6 µM; active compounds read high;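 further: enzyme coupled to thioredoxin and thioredoxin reductase with NADPH; 0% = vehicle wells and 100% = reference activator wells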

Compound | activation
O=C(O)/C=C/c1cn(Cc2ccccc2)nc1-c1cccs1 | -1.62%
CCOc1ccc2[nH]c(=S)sc2c1 | 1.68%
CSCCC1NC(=O)N(CC(=O)Nc2cccc(S(=O)(=O)N3CCCCCC3)c2)C1=O (centres undefined) | -0.9%
O=C(Cc1ccc(NC(=O)C2CCCN(C(=O)C3CCCCC3)C2)cc1)Nc1cccc(C(=O)N2CCCCC2)c1 (centres undefined) | -3.28%
Cc1ccc(C)c(NC(=O)CSc2nnc(Cc3cccn3C)n2-c2ccc(F)cc2)c1 | 2.75%
COc1ccc(C(=O)COC(=O)c2ccc([N+](=O)[O-])s2)cc1OC | 2.35%
CC1(C)S[C@@H]2[C@H](NC(=O)COc3ccccc3)C(=O)N2C1C(=O)OCc1ccccc1 (some centres undefined) | 0.74%
CN1c2ccc(C=O)c3c(C=O)ccc(c23)N(C)C1(C)C | -1.46%
COc1ccc(C(CNC(=O)c2cc3c(s2)CCCC3)N2CCOCC2)cc1 (centres undefined) | 0.61%
CC(=O)N(O)CCCCCNC(=O)CCC(=O)N(O)CCCCCNC(=O)CCC(=O)N(O)CCCCCNC(=O)CCC(=O)O | -3.63%
Cc1noc(NS(=O)(=O)c2ccc(NC(=O)C34CCC(CC3)C4)cc2)c1C | -0.66%
CCN(CC)CCCC(C)n1c2nc(=O)[nH]c(=O)c-2nc2cc(Cl)ccc21 (centres undefined) | 8.41% (active)
CC(=O)NC(Cc1c[nH]c2ccccc12)C(=O)O (centres undefined) | -0.4%
C=CCn1c(SCC(=O)c2c(N)n(C)c(=O)n(C)c2=O)nc2sc(CC)cc2c1=O | -2.75%
